Assay [1] is described as follows: qHTS assay to identify aromatase inhibitors - cell viability counter screen (AID 743084).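 Further: cells stimulated with testosterone during compound exposure; nearly all actives have a fitted effect of over 55% in size.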 On the technique in general: In qHTS, concentration-response curves come from the screen itself.
The target of assay [2] is Aryl hydrocarbon receptor (Homo sapiens) (UniProt P35869). Briefly: qHTS assay to identify small molecule that activate the aryl hydrocarbon receptor (AhR) signaling pathway (AID 743085). Further: nearly all actives have a fitted effect of over 15% in size.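 On activation: HG2L7.5c1 human HepG2 liver cells with stably integrated DRE-driven firefly reporter; series mostly up to about 70 µM.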 The essentials:
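Luminescence read-out: ONE-Glo reagent, 30 min at room temperature, in HG2L7.5c1 HepG2 reporter cells treated 24 h at 37C. Viability was measured beforehand by CellTiter-Fluor fluorescence after 30 min at 37C.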

The target in assay [3] is Peroxisome proliferator-activated receptor gamma (Homo sapiens) (UniProt P37231). The experiment in a line: qHTS assay to identify small molecule agonists of the peroxisome proliferator-activated receptor gamma (PPARg) signaling pathway (AID 743094; active means well fitted activation curve with a large enough effect in the signal ratio in the repeat runs, not every such curve was filed as active; the % refers to the signal ratio). A digest of the protocol:
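GeneBLAzer PPARg UAS-bla HEK293H cells were plated, rested 5 h, then exposed to compounds for 17 h at 37C. Beta-lactamase activity was read by LiveBLAzer B/G FRET substrate fluorescence after 1 h at room temperature.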

Assay [4] is described as follows: qHTS assay to identify small molecule that activate the aryl hydrocarbon receptor (AhR) signaling pathway - cell viability counter screen (AID 743086). Further: nearly all actives have a fitted effect of over 45% in size. The essentials: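 HepG2-AhR-luc (HG2L7.5c1) cells, 4000/well, were preincubated 5 h at 37C, exposed to compound in qHTS format for 24 hr at 37C, then given CellTiter-Fluor for 30 min; viability was read as fluorescence in the reporter wells.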

The nature of assay [5]: qHTS assay to identify small molecule antagonists of the peroxisome proliferator-activated receptor gamma (PPARg) signaling pathway - cell viability counter screen (AID 743194). Further: nearly all actives have a fitted effect of over 55% in size. The essentials: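 PPARg-UAS-bla HEK293H cells were plated, rested 5 h at 37 C, then treated with compounds plus rosiglitazone (50 nM final) for 17 h at 37 C; viability was then read by CellTiter-Glo luminescence after 30 min at room temperature.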

A short description of assay [6]: qHTS assay for small molecule agonists of the antioxidant response element (ARE) signaling pathway - cell viability counter screen (AID 743203; calls by dose curve; further: nearly all actives have a fitted effect of over 55% in size). A digest of the protocol:
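ARE-bla HepG2 cells were plated, rested 5 h at 37C/5% CO2, then exposed to compounds in DMSO for 16 h. Viability was read as CellTiter-Glo luminescence after 30 min at room temperature, in the same wells as the ARE screen.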

Assay [7] is described as follows: qHTS assay for small molecule activators of the heat shock response signaling pathway - cell viability counter screen (AID 743209). Further: nearly all actives have a fitted effect of over 50% in size. A digest of the protocol:
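HSE-bla HeLa cells plated overnight, then exposed to Tox21 compounds (23 nL in DMSO) for 5 h at 37 C. After the bla reporter read, CellTiter-Glo was added in the same wells and luminescence read after 30 min at room temperature.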

A short description of assay [8]: qHTS assay for small molecule agonists of the antioxidant response element (ARE) signaling pathway (AID 743202; active means well fitted activation curve with a large enough effect in the signal ratio in the repeat runs, not every such curve was filed as active; the % refers to the signal ratio). The essentials:
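Read-out: LiveBLAzer B/G FRET substrate fluorescence after 2 h at room temperature, following 16 h compound treatment at 37 C of HepG2 cells carrying an ARE-driven beta-lactamase reporter.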

Inconclusive results are not listed. Calls of active or inactive are those of the source. Unless noted, the call rests on the fitted dose curve; in most records, active means well fitted curve in the direction sought with a large enough effect in the repeat runs; inconclusive means weak or mixed curves; inactive means no such curve, though single readings can be large; an effect the other way counts as inactive or inconclusive. Residues, ends and D or L forms follow the SMILES beside them.
Potency means the concentration at half of the fitted maximal effect.

Sequence of Peroxisome proliferator-activated receptor gamma (Homo sapiens) (P37231 whole entry, looked up): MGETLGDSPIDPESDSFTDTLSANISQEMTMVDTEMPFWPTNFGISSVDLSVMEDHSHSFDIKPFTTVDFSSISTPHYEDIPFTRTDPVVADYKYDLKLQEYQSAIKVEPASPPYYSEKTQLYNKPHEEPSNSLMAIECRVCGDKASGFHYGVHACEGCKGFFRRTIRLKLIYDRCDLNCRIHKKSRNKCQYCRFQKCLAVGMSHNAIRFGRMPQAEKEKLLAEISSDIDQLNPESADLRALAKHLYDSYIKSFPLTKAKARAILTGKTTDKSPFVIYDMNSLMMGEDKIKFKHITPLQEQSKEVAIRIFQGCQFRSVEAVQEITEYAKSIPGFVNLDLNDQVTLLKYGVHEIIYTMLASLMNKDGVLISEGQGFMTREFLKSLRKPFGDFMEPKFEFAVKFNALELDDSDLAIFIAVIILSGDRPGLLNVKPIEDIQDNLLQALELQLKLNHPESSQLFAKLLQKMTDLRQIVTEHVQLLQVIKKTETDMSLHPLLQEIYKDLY
Sequence of Aryl hydrocarbon receptor (Homo sapiens) (P35869 whole entry, looked up): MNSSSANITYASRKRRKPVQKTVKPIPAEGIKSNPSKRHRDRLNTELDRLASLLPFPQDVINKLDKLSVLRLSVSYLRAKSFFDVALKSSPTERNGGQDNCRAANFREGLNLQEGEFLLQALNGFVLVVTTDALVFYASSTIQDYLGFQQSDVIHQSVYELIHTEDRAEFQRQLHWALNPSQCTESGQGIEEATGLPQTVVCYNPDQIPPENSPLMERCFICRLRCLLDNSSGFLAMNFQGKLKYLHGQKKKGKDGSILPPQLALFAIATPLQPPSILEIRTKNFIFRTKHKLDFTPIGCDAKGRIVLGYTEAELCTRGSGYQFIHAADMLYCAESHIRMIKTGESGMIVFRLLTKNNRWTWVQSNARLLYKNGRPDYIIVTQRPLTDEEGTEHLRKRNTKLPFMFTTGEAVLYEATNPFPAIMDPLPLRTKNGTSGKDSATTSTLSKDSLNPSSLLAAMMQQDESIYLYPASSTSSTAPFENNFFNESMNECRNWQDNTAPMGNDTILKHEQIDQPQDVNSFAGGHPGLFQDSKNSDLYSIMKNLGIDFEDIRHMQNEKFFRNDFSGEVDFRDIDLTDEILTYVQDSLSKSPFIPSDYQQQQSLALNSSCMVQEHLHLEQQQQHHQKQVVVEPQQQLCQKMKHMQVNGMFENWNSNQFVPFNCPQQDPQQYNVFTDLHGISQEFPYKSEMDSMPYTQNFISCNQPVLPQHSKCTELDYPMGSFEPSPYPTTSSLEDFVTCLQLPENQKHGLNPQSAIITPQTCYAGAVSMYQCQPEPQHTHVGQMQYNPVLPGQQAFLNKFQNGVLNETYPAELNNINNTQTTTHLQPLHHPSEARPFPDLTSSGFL

`CC(C)[C@H](NC(=O)[C@H](CC(=O)O)NC(=O)[C@H](CCCCN)NC(=O)[C@@H](N)CCCN=C(N)N)C(=O)N[C@@H](Cc1ccc(O)cc1)C(=O)O` (H-RKDVY-OH): the Potency entry in assay [1], in assay [2] and in assay [3] was “inactive” throughout.
Turning to `CO/N=C(\C(=O)N[C@@H]1C(=O)N2C(C(=O)[O-])=C(C[n+]3ccc(N)n3CCO)CS[C@H]12)c1csc(N)n1`, the Potency entry in assay [1], in assay [2] and in assay [3] was “inactive” each time.
Turning to `CC1=C(/C=C/C(C)=C/C=C/C(C)=C/C=C/C=C(C)/C=C/C=C(C)/C=C/C2=C(C)CCCC2(C)C)C(C)(C)CCC1`, the Potency entry in assay [1], in assay [2] and in assay [3] was “inactive” in each case.
For the compound `O=C[C@H](O)[C@@H](O)[C@@H](O)[C@H](O)CO`, the Potency result in assay [1], in assay [2] and in assay [3] was “inactive” throughout.
Take `CC(C)Cc1ccc([C@H](C)C(=O)O)cc1`: the Potency entry in assay [1], in assay [2] and in assay [3] was “inactive” each time.
In the case of `CC(C)(Oc1ccc(C2CCCc3ccccc32)cc1)C(=O)O` (stereo unspecified), the Potency entry in assay [1] and in assay [2] was “inactive” throughout. Moreover, in assay [3], the Potency is 2.39 µM (active).
For `N#Cc1nc(Cl)c(Cl)c(Cl)c1Cl`, the Potency in assay [1] was 7.7 µM (active); in assay [4], 54.5 µM (active); in assay [5], 4.36 µM (active); in assay [6], 6.11 µM (active); in assay [7], 2.19 µM (active). Also, the Potency entry in assay [2] was “inactive”.
For the compound `CN(C)CCC(O)(c1ccccc1)c1ccccc1Cl` (stereo unspecified), the Potency entry in assay [1], in assay [2] and in assay [3] was “inactive” each time.
On to `CC[C@H](C)C(=O)O[C@H]1CCC=C2C=C[C@H](C)[C@H](CC[C@@H]3C[C@@H](O)CC(=O)O3)[C@H]21`, for which the Potency result in assay [1], in assay [2] and in assay [3] was “inactive” in each case.
Turning to `C=C1C(CCl)(CCl)C2(Cl)C(Cl)C(Cl)C1(Cl)C2(Cl)Cl` (stereo unspecified), the Potency was 53.8 µM (active) in assay [1], 54.3 µM (active) in assay [5], 60.4 µM (active) in assay [6] and 54.3 µM (active) in assay [7]. Further, the Potency result in assay [2] and in assay [4] was “inactive” throughout.
Regarding `CC12CCC(C[N+](C)(CCC[N+](C)(C)C)C1)C2(C)C` (stereo unspecified), the Potency entry in assay [1], in assay [2] and in assay [3] was “inactive” throughout.
As for `N[C@H](CO)C(=O)O`, the Potency entry in assay [1], in assay [2] and in assay [3] was “inactive” throughout.
Take `NCc1cccc(C2CCN(C(=O)c3ccc(C#Cc4ccccc4F)o3)CC2)c1`: the Potency in assay [1] was 61.1 µM (active); in assay [5] it was 19.5 µM (active); in assay [6], 48.6 µM (active). In addition, the Potency entry in assay [2] and in assay [3] was “inactive” in each case.
`CCCCC[C@H](O)/C=C/[C@@H]1[C@@H](C/C=C\CCCC(=O)O)[C@@H](O)C[C@H]1O`: the Potency result in assay [1], in assay [2] and in assay [3] was “inactive” throughout.
Take `CCC(=O)OC(OP(=O)(CCCCc1ccccc1)CC(=O)N1C[C@H](C2CCCCC2)C[C@H]1C(=O)O)C(C)C` (stereo partly specified): the Potency result in assay [1], in assay [2] and in assay [3] was “inactive” in each case.
On to `CC(=O)OCC1=C(C(=O)O)N2C(=O)[C@@H](NC(=O)Cc3ccccc3)[C@H]2SC1`, for which the Potency entry in assay [1], in assay [2] and in assay [3] was “inactive” each time.
As to `O=P(O)(O)OP(=O)(O)OP(=O)(O)O`, the Potency entry in assay [1], in assay [2] and in assay [3] was “inactive” in each case.
Regarding `CN(C)CCc1c[nH]c2ccc(Cn3cncn3)cc12`, the Potency result in assay [1], in assay [2] and in assay [3] was “inactive” each time.
For the compound `NC(N)=NCc1cccc(I)c1`, the Potency result in assay [1], in assay [2] and in assay [3] was “inactive” in each case.
On to `S=C1NC=NC2N=CNC12` (stereo unspecified), for which the Potency entry in assay [1], in assay [4] and in assay [7] was “inactive” in each case. Further, the Potency in assay [2] is 30.6 µM (active); in assay [8] it was 4.86 µM (active); in assay [6], 8.63 µM (active).
As for `OCC1(CO)COC(C(Cl)(Cl)Cl)OC1`, the Potency entry in assay [1], in assay [2] and in assay [3] was “inactive” in each case.
Turning to `O=C1c2ccccc2CN2C(=O)c3ccccc3CN12`, the Potency result in assay [1], in assay [2] and in assay [3] was “inactive” each time.
`Cc1cc(F)ccc1-c1cc(N2CC[C@@H](O)[C@H]2CO)ncc1N(C)C(=O)C(C)(C)c1cc(C(F)(F)F)cc(C(F)(F)F)c1`: the Potency in assay [1] is 42.6 µM (active); in assay [4], 38 µM (active); in assay [5], 43 µM (active); in assay [6], 21.4 µM (active); in assay [7], 19.2 µM (active). In assay [2], the Potency entry was “inactive”.
As for `CC(C)C[C@H](NC(=O)[C@@H](COC(C)(C)C)NC(=O)[C@H](Cc1ccc(O)cc1)NC(=O)[C@H](CO)NC(=O)[C@H](Cc1c[nH]c2ccccc12)NC(=O)[C@H](Cc1cnc[nH]1)NC(=O)[C@@H]1CCC(=O)N1)C(=O)N[C@@H](CCCN=C(N)N)C(=O)N1CCC[C@H]1C(=O)NNC(N)=O`, the Potency result in assay [1], in assay [2] and in assay [3] was “inactive” throughout.
Take `C[S+](C)CCC(N)C(=O)O` (stereo unspecified): the Potency entry in assay [1], in assay [2] and in assay [3] was “inactive” in each case.
As to `COc1ccc([C@@H]2CC(=O)c3c(O)cc(O[C@@H]4O[C@H](CO[C@@H]5O[C@@H](C)[C@H](O)[C@@H](O)[C@H]5O)[C@@H](O)[C@H](O)[C@H]4O)cc3O2)cc1O`, the Potency result in assay [1], in assay [2] and in assay [3] was “inactive” each time.
In the case of `CCSCC`, the Potency result in assay [1], in assay [2], in assay [3], in assay [5], in assay [8] and in assay [6] was “inactive” in each case. Moreover, the Potency result in assay [7] was “inactive”.
With `CCOc1ccc([N+](=O)[O-])cc1`, the Potency in assay [1] is 55.3 µM (active); in assay [7], 44.3 µM (active). The Potency result in assay [2] and in assay [4] was “inactive” throughout.
Take `O=C(Cn1cnnn1)N[C@@H]1C(=O)N2C(C(=O)O)=C(CSc3nncs3)CS[C@H]12`: the Potency entry in assay [1], in assay [2] and in assay [3] was “inactive” each time.
Turning to `CC(C)COC(=O)OCN1C(=O)CN(CCN2CC(=O)N(COC(=O)OCC(C)C)C(=O)C2)CC1=O`, the Potency entry in assay [1], in assay [2] and in assay [3] was “inactive” throughout.
For `OCCCNc1ccccc1`, the Potency entry in assay [1], in assay [2] and in assay [3] was “inactive” in each case.
Regarding `O=C(O)[C@@H]1C[C@H](CP(=O)(O)O)CCN1`, the Potency entry in assay [1], in assay [2] and in assay [3] was “inactive” in each case.
`COC(=O)C(CN)c1c[nH]c2ccc(OC)cc12` (stereo unspecified): the Potency entry in assay [1], in assay [4] and in assay [3] was “inactive” each time.
For the compound `O=C1c2ccccc2C(=O)C1c1ccc(F)cc1`, the Potency entry in assay [1], in assay [4] and in assay [3] was “inactive” in each case.
For the compound `CN1CCN(CCCN2c3ccccc3Sc3ccc(C(F)(F)F)cc32)CC1`, the Potency is 29.8 µM (active) in assay [1], 29.8 µM (active) in assay [5], 15 µM (active) in assay [6] and 29.8 µM (active) in assay [7]. In assay [2], the Potency entry was “inactive”.

The values are drawn from PubChem BioAssay (Tox21).
